A selection: hits, their analogues and other compounds. The true share with any hit is near 2.3%.
HTR2A ag: mouse Htr2a agonists via beta-arrestin recruitment, primary screen, cell-based, luminescence | 360,000 tested, 0.66% active | activation, % at 7.6 µM | CHO-K1 mHTR2A beta-arrestin complementation; percent of 30 µM serotonin response | 5-hydroxytryptamine receptor 2A (Mus musculus), P35363;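 active = activation above a run cutoff, the mean activation of all tested compounds plus 3 SD, cut at about 14% in these data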;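 also: 0% = plate median of compound wells and 100% = 30 µM serotonin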
ABHD5 PLIN5 PPI: ABHD5-PLIN5 interaction inhibitors, primary screen, cell lysate, split luciferase complementation, luminescence | Perilipin-5 (Homo sapiens) + 1-acylglycerol-3-phosphate O-acyltransferase ABHD5 (Homo … | Split G. princeps luciferase complementation, 4 h | inhibition, % at 4 µM | 360,000 tested, 0.78% active;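 active = inhibition above the mean inhibition across every tested compound plus 3 SD, cut at about 22% in these data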;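 also: 0% = DMSO only wells and the 100% control is not disclosed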
NTR1 agonist: agonists of human NTR1, primary screen, imaging, U2OS cells, beta-arrestin-GFP, high content | activation, % at 20 µM | 330,000 tested, 0.17% active | AID 493036, 2011 | NTR1-U2OS beta-arrestin-GFP spot imaging, agonist mode | Neurotensin receptor type 1 (Homo sapiens), P30989;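 active = activation at or above 40% of the spot to cytoplasm intensity ratio, with at least 20 cells analyzed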;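 also: 0% = DMSO without peptide and 100% = 100 nM NTR1 peptide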
Target sequence (P30989 whole entry, looked up): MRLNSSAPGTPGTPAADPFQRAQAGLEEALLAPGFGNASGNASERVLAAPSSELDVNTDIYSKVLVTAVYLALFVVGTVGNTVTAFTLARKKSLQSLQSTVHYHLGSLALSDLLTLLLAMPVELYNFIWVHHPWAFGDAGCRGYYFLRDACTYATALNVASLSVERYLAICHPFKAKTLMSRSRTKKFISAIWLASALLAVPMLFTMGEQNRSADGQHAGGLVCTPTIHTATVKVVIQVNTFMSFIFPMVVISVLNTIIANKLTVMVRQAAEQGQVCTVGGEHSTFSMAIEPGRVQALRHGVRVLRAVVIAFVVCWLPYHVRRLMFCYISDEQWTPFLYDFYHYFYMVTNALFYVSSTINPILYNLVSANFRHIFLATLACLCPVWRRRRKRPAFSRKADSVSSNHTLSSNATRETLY
Exocytosis inh: LAMP-1 surface exposure blockers, TALL-104 cells – cell-based, flow cytometry, MLPCN library, primary screen. TALL-104 LAMP-1 surface exposure; cells stimulated with thapsigargin and PMA. inhibition, % at 10 µM. 360,000 tested, 0.66% active. AID 651702, 2012;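 active = inhibition above about 55%, limit read from the data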
Beta2AR agonist: beta2AR agonists driving receptor internalization, primary screen, cell-based, FAP fluorogen, flow cytometry; Beta-2 adrenergic receptor (Homo sapiens), P07550; AID 504454, 2011; 340,000 tested, 0.43% active; Am2.2-beta2AR cells; response, % (no concentration beside the values);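 active = response above a set limit, near 3 SD of response in nonfluorescent compounds, cut at about 42% in these data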
ABHD5 PLIN5 conf: ABHD5-PLIN5 interaction inhibitors, confirmation, biochemical, luminescence; inhibition, % at 4 µM; shares compounds with ABHD5 PLIN5 PPI; 2,200 tested, 67% active; in the data active = inhibition above about 23%;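 also: 0% = DMSO vehicle wells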
HNF4 split-luc: HNF4 dimerization inhibitors, counter-screen for ABHD5-PLIN5 interaction inhibitor project, biochemical, split-luciferase complementation, luminescence. inhibition, % at 4 µM. 2,200 tested, 77% active. shares compounds with ABHD5 PLIN5 PPI;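 active = mean inhibition across replicate wells exceeding the computed hit threshold, cut at about 13% in these data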;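 also: light from luciferase halves that rejoin when HNF4 fusion proteins dimerize; 0% = DMSO only wells and the 100% control is not given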
* hit, by the source's call; / = no result given.

SMILES	HTR2A ag	ABHD5 PLIN5 PPI	NTR1 agonist	Exocytosis inh	Beta2AR agonist	ABHD5 PLIN5 conf	HNF4 split-luc
CC[N+]1(C)CCC(O)(/C=C/c2ccccc2)C(C(=O)/C=C/c2ccccc2)C1 (configuration not stated)	-5	45*	/	43	10	93*	109*
Cc1nc2ccccc2n1CCOc1ccccc1	-3	0	2	-1	6	/	/
c1ccc(C2=Nn3c(nnc3-c3cc(-c4ccccc4)n[nH]3)SC2)cc1	5	5	27	5	12	/	/
CN1CCc2c(sc3nc(SCC(N)=O)n(-c4ccccc4)c(=O)c23)C1	-2	-6	0	1	2	/	/
O=C1CCc2cc(S(=O)(=O)Nc3cccc(Cl)c3)ccc2N1	-2	2	/	3	/	/	/
CCN(CC)CCOCCOC(=O)C1(c2ccccc2)CCCC1	2	58*	-1	-2	2	77*	36*
CCN(CC)CCNC(=O)CSc1c2c(nc3cc(Cl)ccc13)CCCC2	-4	33*	3	15	8	46*	41*
O=c1nc2scc(-c3ccccc3)n2c2ccccc12	3	3	1	3	-20	/	/
c1coc(-c2nc3ccccc3nc2-c2ccco2)c1	3	34*	3	10	1	93*	86*
CC(=O)Oc1ccc(C(=O)O)c(OC(C)=O)c1	-4	-1	-1	-5	3	/	/
Cc1ccc(NS(=O)(=O)c2ccccc2[N+](=O)[O-])cc1S(=O)(=O)N1CCCCC1	1	-7	5	7	-1	/	/
CN1C[C@@H]2C[C@@H](C3=Cc4cc(Cl)ccc4OC3)N3CCC[C@@]23C1=O	5	0	0	-7	-1	/	/
CCN(C)C1CN(Cc2cn(Cc3ccc(Cl)cc3)nn2)S(=O)(=O)C1 (configuration not stated)	-1	0	/	-4	/	/	/
COc1ccc(Cn2c(C)nnc2-c2cnn(C)c2N)cc1	-2	-2	0	-1	0	/	/
Nc1nc(-c2ccccc2)c(N=Nc2ccccc2Cl)s1	-11	24*	22	3	14	26*	17*
Cc1ccc(C)c(S(=O)(=O)N2CCN(Cc3cc4c(cc3O)OCO4)CC2)c1	-5	25*	3	-3	-2	35*	65*
Cc1ccc(-n2nnnc2Sc2ccc(S(=O)(=O)NCCN(C)C)cc2[N+](=O)[O-])cc1	-6	31*	/	7	36	19	34*
C#CCCOC(=O)N1C2=NC(C(=O)OC)=C(C(=O)OC)[C@@H]3Nc4ccccc4[C@]23C[C@H]1C(=O)OC	2	-1	/	-14	5	/	/
C=C1C(=O)[C@@]23[C@H](O)C[C@@H]4C(C)(C)CC[C@H](O)[C@]4(C)[C@@H]2C[C@H](O)[C@@H]1[C@H]3O	2	80*	-1	8	9	89*	99*
CC(=O)NCCc1csc(-c2ccccc2)n1	2	-1	1	-1	0	/	/
OC(CNCC1CCCO1)Cn1c2ccc(Cl)cc2c2cc(Cl)ccc21 (configuration not stated)	2	35*	9	54	33	13	8
c1cn2c(-c3ccoc3)cncc2n1	-3	23*	/	-4	/	34*	35*
O=[N+]([O-])c1ccccc1S(=O)(=O)Nc1ccc(S(=O)(=O)N2CCCC2)cc1	8	33*	0	-3	1	34*	48*
CCC(=O)Nc1cccc(C(=O)/C=C/c2cc(Br)ccc2OC)c1	-4	51*	13	15	42	92*	79*
COc1ccc(C(=O)N2CCN(c3ccc(NC(=O)c4ccco4)cc3)CC2)cc1	4	-5	0	-8	-6	/	/
SMILES	HTR2A ag	ABHD5 PLIN5 PPI	NTR1 agonist	Exocytosis inh	Beta2AR agonist	ABHD5 PLIN5 conf	HNF4 split-luc
COCCNc1ncnc2c1ncn2[C@H]1CN(Cc2ccc(-c3ccccc3)cc2)C[C@@H](CO)O1	4	2	/	2	/	/	/
CC(C)N(C)c1ncnc2c1ncn2[C@H]1CN(Cc2ccc(Cl)cc2)C[C@@H](CO)O1	2	7	/	1	/	/	/
CC1(S(=O)(=O)O)CC(=O)c2ccccc2C1=O (configuration not stated)	-5	29*	2	51	13	42*	56*
COc1ccc(C(=O)/C=C/c2ccccc2)c(O)c1	-4	30*	10	-1	-4	66*	47*
Cc1nn(CCc2nc(-c3ccco3)cs2)c2[nH]c(=O)cc(C(F)(F)F)c12	6	41*	0	-5	-9	21	16*
COC(=O)C/C=N/N=C1/NC(=O)/C(=C/C(=O)O)S1	-2	26*	-1	1	10	22	19*
O=C(NC1CCCCC1)Oc1cc2oc(=O)sc2cc1Br	4	43*	0	14	1	-21	42*
CCOc1cccc2sc(N(CCCN(C)C)C(=O)c3ccc(S(=O)(=O)N(C)c4ccccc4)cc3)nc12	-3	27*	-1	37	19	19	12
COC(=O)[C@@]12C[C@@H](CC(=O)N3CCCC3)C(=O)N(CCc3ccc(OC)c(OC)c3)C1=CCC(C)(C)C2	5	-5	/	-4	/	/	/
CC(=O)Oc1ccc(N2C(=O)C3C(C2=O)C2(C)C=CC3(C)O2)cc1 (configuration not stated)	/	/	-1	/	/	/	/
Cc1ccc(C)c(/C=C/C(=O)c2ccccc(=O)c2O)c1	-6	30*	/	-2	9	56*	35*
O=c1c2ccccc2sn1-c1cccc(Cl)c1	4	-7	/	38	/	/	/
CCOC(=O)C1CCN(C(=O)CCc2nnc3ccc(NCc4ccco4)nn23)CC1	8	51*	2	-12	3	13	12
C=CCSc1nc2ccccc2n1C(=O)/C=C/c1cc(OC)c(OC)c(OC)c1	-2	43*	12	9	86*	88*	72*
COc1cc(OC)cc(C(=O)N[C@H](C(=O)NCc2cccs2)C(C)C)c1	-5	-2	0	0	-2	/	/
CC(C)(C)c1ccc(/C=C/C(=O)c2ccc(NC3=NCCCS3)cc2)cc1	-8	50*	8	12	8	57*	38*

Assay outcomes: PubChem, several laboratories
